Source: PubChem (SRMLSC)
Most compounds without a hit are left out; they make up all but 6.8% or so of the library.
Spn MK inh: S. pneumoniae MK inhibitors, primary screen, biochemical, PK/LDH-coupled NADH absorbance; purified MK, PK/LDH-coupled NADH absorbance 340 nm; inhibition, % at 10 µM; actives 0.48% (n = 65,000);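 active = ranked among the strongest by inhibition in the single 10 µM screen, a fixed top-ranked set picked for dose follow-up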
Spn PMK inh: S. pneumoniae PMK inhibitors, primary screen, biochemical, mevalonate pathway, pilot trial included; purified PMK, PK/LDH-coupled NADH absorbance 340 nm; inhibition, % at 10 µM; actives 0.49% (n = 65,000); AID 539, 2006;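 active = top-ranked compounds by inhibition in the single 10 µM screen, taking a fixed number of the strongest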;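 note: 0% = full reaction with DMSO carrier and 100% = background rate without enzyme reaction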
Fluor 339 460: intrinsic fluorescence of library compounds, ex339/em460 – biochemical, MLSMR library, data from DPM-DC assay, artefact control, profiling panel | fluorescence fold increase at 10 µM | actives 5.5% (n = 65,000) | AID 709, 2007 | compound autofluorescence, ex339/em460 nm, NADH buffer; hits give high values; 1 = no-compound wells, NADH background;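 active = at 10 µM, mean starting fluorescence two-fold or more over control wells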;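 note: signal is the first read of a kinetic run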
DPM-DC inhibit: S. pneumoniae DPM-DC inhibitors, primary screen, biochemical, PK/LDH-coupled NADH fluorescence; purified DPM-DC; AID 556, 2006; calls only at 10 µM; actives 0.49% (n = 65,000);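 active = the 320 compounds with the highest percent inhibition in the single-dose primary screen, excluding strongly autofluorescent ones, cut at about 32% in these data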;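 note: kinetic rate of NADH fluorescence loss reporting ADP formed by the decarboxylase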
NADH coupling: inhibitors of PK/LDH coupling enzymes, profiling panel, artefact control, biochemical, MLSMR library | coupled PK/LDH NADH assays, four targets | IC50, µM (titrated, usually from 10 µM), without a hit: top-dose inhibition | actives 0.02% (n = 65,000);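 active = single-dose screening hits from any of four coupled enzyme assays that gave an IC50 when retested across doses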;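 note: the DPM-DC format reads NADH fluorescence rather than 340 nm absorbance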
A340 absorber: compound light absorbance at 340 nm, profiling panel, artefact control, biochemical, MLSMR library, data from PS, PMK, MK assays; compound absorbance at 340 nm, fold over control; AID 708, 2007; 65,000 tested, under 10 active; fold change at 10 µM;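 active = at 10 µM dose, initial 340 nm absorbance at least 2 fold that of control wells; inactive = change under 2 fold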;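 note: initial absorbance extrapolated from kinetic A340 decline of NADH oxidation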
* hit, by the source's call.

Results for COc1ccccc1OCc1nnc(SCC(=O)N2CCCCC2)n1-c1ccccc1 ?
Spn MK inh: 0; Spn PMK inh: 7; Fluor 339 460: 0.97; DPM-DC inhibit: inactive; NADH coupling: 7%; A340 absorber: 1

How did CCc1cc(=O)oc2cc(OCC(=O)O)c(Cl)cc12 do in these assays?
Spn MK inh: 6; Spn PMK inh: 4; Fluor 339 460: 2.4*; DPM-DC inhibit: inactive; NADH coupling: 12%; A340 absorber: 1.1

What do the screens show for `COc1ccc(-n2c(N)c(C(=O)NCC3CCCO3)c3nc4ccccc4nc32)c(OC)c1` (centres undefined)?
Spn MK inh: 11; Spn PMK inh: 5; Fluor 339 460: 3.9*; NADH coupling: 8%; A340 absorber: 1

How did CC(=O)n1cc(Nc2ccccc2C(=O)O)c2ccccc21 do in these assays?
Spn MK inh: 3; Spn PMK inh: 2; Fluor 339 460: 2.2*; NADH coupling: 3%; A340 absorber: 1.1

Results for CCN(CCNC(=O)C1CCN(c2nnc(-n3cccc3)s2)CC1)c1ccccc1 ?
Spn MK inh: 11; Spn PMK inh: 11; Fluor 339 460: 0.94; DPM-DC inhibit: active; NADH coupling: 21%; A340 absorber: 1

How did COc1cccc(-c2nn(C)c3sc(C(=O)NCc4ccccn4)cc23)c1 do in these assays?
Spn MK inh: 7; Spn PMK inh: 7; Fluor 339 460: 4.9*; NADH coupling: 7%; A340 absorber: 1.1

What do the screens show for `O=c1oc2c(CN3CCOCC3)c(O)ccc2c2c1CCC2`?
Spn MK inh: 8; Spn PMK inh: 6; Fluor 339 460: 3.6*; NADH coupling: 7%; A340 absorber: 1.1

Results for CCOC(=O)Cc1c(C)nc2cc(-c3ccc(Cl)cc3)[nH]n2c1=O ?
Spn MK inh: 1; Spn PMK inh: 0; Fluor 339 460: 1.5; DPM-DC inhibit: inactive; NADH coupling: 0%; A340 absorber: 1.1

Results for CCn1c(SCC(=O)N2CCN(c3ccccc3F)CC2)nnc1-c1ccoc1C ?
Spn MK inh: 8; Spn PMK inh: 13; Fluor 339 460: 1.1; DPM-DC inhibit: inactive; NADH coupling: 7%; A340 absorber: 1

Results for CC(C)(C)C(=O)Cn1c(=O)n(CC2CCCO2)c(=O)c2ccccc21 (centres undefined) ?
Spn MK inh: 3; Spn PMK inh: 16; Fluor 339 460: 1; DPM-DC inhibit: inactive; NADH coupling: 7%; A340 absorber: 0.99

What do the screens show for `CS(=O)(=O)N(CC(=O)NCC1CCCO1)c1ccc(F)c(Cl)c1` (centres undefined)?
Spn MK inh: 11; Spn PMK inh: 9; Fluor 339 460: 1.1; DPM-DC inhibit: inactive; NADH coupling: 8%; A340 absorber: 1

What do the screens show for `Cc1ccc(S(=O)(=O)c2c(N)n(CCN3CCOCC3)c3nc4ccccc4nc23)cc1C`?
Spn MK inh: 8; Spn PMK inh: 16; Fluor 339 460: 4.9*; NADH coupling: 12%; A340 absorber: 1.1

Results for COc1cc2c(cc1NC(=O)c1ccc3c(c1)OCO3)oc1ccccc12 ?
Spn MK inh: 5; Spn PMK inh: 0; Fluor 339 460: 3*; DPM-DC inhibit: active; NADH coupling: 13%; A340 absorber: 1.1

What do the screens show for `COCCn1c(C)cc(C(=O)CSc2nc(C)nc3sc4c(c23)CCC4)c1C`?
Spn MK inh: 7; Spn PMK inh: 6; Fluor 339 460: 1.1; DPM-DC inhibit: inactive; NADH coupling: 4%; A340 absorber: 1

Results for O=C(COC(=O)c1ccco1)NC1CCCCC1 ?
Spn MK inh: 0; Spn PMK inh: 25*; Fluor 339 460: 1; DPM-DC inhibit: inactive; NADH coupling: 8%; A340 absorber: 1

How did COc1ccc(NC(=O)c2oc3ccccc3c2NC(=O)c2ccco2)cc1 do in these assays?
Spn MK inh: 0; Spn PMK inh: 7; Fluor 339 460: 1.2; DPM-DC inhibit: inactive; NADH coupling: 1%; A340 absorber: 1

Results for CCN(CC)c1ccc(/C=N/n2c(=S)[nH]nc(C)c2=O)cc1 ?
Spn MK inh: 4; Spn PMK inh: 0; Fluor 339 460: 1.1; DPM-DC inhibit: active; NADH coupling: 39µM*; A340 absorber: 1.2

Results for CCc1cc(C(=O)Cc2nc3ccccc3[nH]2)c(O)cc1O ?
Spn MK inh: 10; Spn PMK inh: 12; Fluor 339 460: 2.3*; DPM-DC inhibit: inactive; NADH coupling: 16%; A340 absorber: 1.2

Results for CC(CC(=O)NCc1ccccc1)C1CCCO1 (centres undefined) ?
Spn MK inh: 6; Spn PMK inh: 8; Fluor 339 460: 1; DPM-DC inhibit: inactive; NADH coupling: 3%; A340 absorber: 1

How did CC(=O)c1ccc(S(=O)(=O)N(Cc2cc3cc4c(cc3[nH]c2=O)OCCO4)CC2CCCO2)cc1 (centres undefined) do in these assays?
Spn PMK inh: 5; Fluor 339 460: 1.2; DPM-DC inhibit: inactive; NADH coupling: 3%; A340 absorber: 1

Results for Oc1ccccc1/C=N/c1c(-c2ccco2)nc2ccccn12 ?
Spn MK inh: 0; Spn PMK inh: 11; Fluor 339 460: 3.6*; NADH coupling: 6%; A340 absorber: 1.1

Results for O=C(c1nc2nc(-c3ccc(Cl)cc3)cc(C(F)(F)F)n2n1)N1CCOCC1 ?
Spn MK inh: 15; Spn PMK inh: 5; Fluor 339 460: 3.2*; NADH coupling: 10%; A340 absorber: 1.1

What do the screens show for `CCOCC(=O)Nc1c(C(=O)Nc2ccccc2OC)oc2ccccc12`?
Spn MK inh: 0; Spn PMK inh: 3; Fluor 339 460: 5.1*; NADH coupling: 2%; A340 absorber: 1.1

What do the screens show for `O=c1c(-c2ccccc2)c(O)c2cccc3c2n1CCC3`?
Spn MK inh: 43*; Spn PMK inh: 66*; Fluor 339 460: 1.4; DPM-DC inhibit: active; NADH coupling: 62%; A340 absorber: 1.1

What do the screens show for `CN(C)CCN(Cc1ccccc1)c1ccccn1`?
Spn MK inh: 6; Spn PMK inh: 0; Fluor 339 460: 1; DPM-DC inhibit: inactive; NADH coupling: 2%; A340 absorber: 0.99

What do the screens show for `Cc1ccc2nc3c(cc(C(=O)NCC4CCCO4)n3C)c(=O)n2c1` (centres undefined)?
Spn MK inh: 0; Spn PMK inh: 8; Fluor 339 460: 3*; NADH coupling: 1%; A340 absorber: 1
